Assay results from PubChem BioAssay AID1850 (Southern Research Specialized Biocontainment Screening …, 2009).
Out of some 310,000 compounds screened, about 1,000 (0.32%) were called active. The rule behind the calls is not given here. A selection follows. Results with a measured potency or affinity are listed apart.

Test: PhoP regulon inhibitors, Salmonella typhi PhoP promoter GFP reporter, confirmatory (AID 1850);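 note: 0% = induced wells with vehicle and 100% = uninduced wells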
Conditions: fluorescence, 4 h, at 50 µM, active compounds read high
In the case of `CN(C)C(=S)Nc1ccc(Cc2ccncc2)cc1`, the inhibition was -0.62% (inactive).
With `CCN(Cc1ccccc1)C(=O)c1cccc(S(=O)(=O)N2CCN(c3ccccc3)CC2)c1` the inhibition was 1.18% (inactive).
In the case of `COCCCN1CN(S(=O)(=O)c2ccc(C)cc2C)c2nc3ccccc3nc21`, the inhibition was 6.06% (inactive).
With `COCCCNC(=O)c1ccccc1N(Cc1ccccc1)S(=O)(=O)c1ccccc1` the inhibition was -7.24% (inactive).
For `N=c1c2c(n(Cc3ccc(Br)cc3)c3c1CCC3)CCCC2`, the inhibition was -4.26% (inactive).
In the case of `N=c1c2c(n(Cc3ccc([N+](=O)[O-])cc3)c3c1CCC3)CCCC2`, the inhibition was -1.87% (inactive).
In the case of `N=c1c2c(n(Cc3ccc(F)cc3)c3c1CCC3)CCCC2`, the inhibition was 5.47% (inactive).
For `N=c1ccn(Cc2ccc(Cl)cc2Cl)cc1`, the inhibition was 22.8% (inactive).
With `N=c1c2c(n(Cc3ccccc3)c3c1CCC3)CCC2` the inhibition was -2.77% (inactive).
In the case of `Clc1cccc(CN2CCCCCC2)c1`, the inhibition was -6.25% (inactive).
For `CCn1c2c(c(=N)c3c1CCC3)CCCC2`, the inhibition was 8.7% (inactive).
In the case of `N=c1c2c(n(Cc3ccc(F)cc3)c3c1CCC3)CCC2`, the inhibition was -1.84% (inactive).
For `COc1ccc(N2CCN(S(=O)(=O)CCNC(=O)/C=C/c3ccc4c(c3)OCO4)CC2)cc1`, the inhibition was -1.81% (inactive).
For `CC(C)NC(=O)C(=O)NCc1ccccn1`, the inhibition was 15.4% (inactive).
With `CN(CCn1ccnc1)Cc1cn(Cc2ccccc2)nc1-c1ccc2c(c1)OCO2` the inhibition was 8.95% (inactive).
In the case of `CCCn1c(=O)c(C(=O)NCCc2ccc(OC)c(OC)c2)c(O)c2ccccc21`, the inhibition was 3.2% (inactive).
For `CCn1c(/N=C/c2ccccc2O)nc2ccccc21`, the inhibition was -0.93% (inactive).
In the case of `CCN1CCSc2ccc(C(=O)NCc3ccc(OC(C)C)cc3)cc21`, the inhibition was -2.46% (inactive).
In the case of `COc1ccc(NC(=O)CNCCC2=CCCCC2)cc1`, the inhibition was -8.03% (inactive).
With `O=C(CNCCC1=CCCCC1)Nc1ccccc1N1CCCCCC1` the inhibition was 5.47% (inactive).
With `O=S1(=O)NC(=NCCc2ccccn2)c2ccccc21` the inhibition was -5.57% (inactive).
For `Clc1ccc2ccc3cccnc3c2n1`, the inhibition was 2.67% (inactive).
With `Cc1ccc2ccc3cccnc3c2n1` the inhibition was 2.32% (inactive).
In the case of `Cc1ccc2c(c1)-c1ccccc1S(=O)(=O)N2`, the inhibition was -6.75% (inactive).
In the case of `CCC(C)c1ccccc1N1CC(C(=O)Nc2cc(S(=O)(=O)N3CCOCC3)ccc2OC)CC1=O` (centres undefined), the inhibition was 1.56% (inactive).
With `CSc1ccc(C2NC(=O)CCC2[N+](=O)[O-])cc1` (centres undefined) the inhibition was 9.78% (inactive).
In the case of `Cc1c(C(=O)N2CCN(C(=O)c3ccco3)CC2)oc2c(Cl)cccc12`, the inhibition was 5.99% (inactive).
For `Cc1ccc(C(=O)O/N=C/C2=C(Cl)c3ccccc3CC2)cc1`, the inhibition was 3.65% (inactive).
With `O=C(O/N=C/C1=C(Cl)c2ccccc2CC1)c1ccc(F)cc1` the inhibition was -1% (inactive).
